The list is not random: actives were taken first. Their share in the collection is about 2.9%.
Rango complex inh: inhibitors of Rango-importin beta complex formation. Q14974. Rango CFP/YFP FRET sensor + importin beta, 45 min. Potency, µM (doses to about 92.2 µM), for the others: top-dose inhibition of complex formation. 340,000 tested, 0.031% active;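 further: potency means the concentration at half of the fitted maximal effect; 0% = DMSO wells and 100% = buffer wells lacking importin beta; nearly all actives have a fitted effect of over 15% in size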
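FRET biosensor Rango (snurportin 1 IBB between N-terminal EYFP and C-terminal Cerulean), 50 nM in PBS/1 mM DTT/0.02% Tween-20/0.1% BSA, preincubated 5 min RT with compound; 0.125 microM importin beta added, 45 min RT, CFP/YFP FRET ratio read.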
MmCpn inh: M. maripaludis TRiC chaperonin inhibition | 330,000 tested, 0.031% active | purified Mm-Cpn ATPase, ADP Transcreener TR-FRET | Potency, µM (highest dose often 76.9 µM), inactives show top-dose activity, negative = inhibition, usual class: inhibitors; active means well fitted inhibition curve with a large enough effect; inconclusive means small, poorly fitted or top-dose-only effect; further: potency means the concentration at half of the fitted maximal effect; on the % scale 0 is the no-effect control and ±100 the full control effect; nearly all actives have a fitted effect of over 80% in size
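Compound-treated chaperonin, 25 nM final, turns over 10 uM ATP at 37°C for 30 min following a 10 min preincubation; ADP generated competes with ADP-d2 for Eu-cryptate antibody, lowering FRET.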
Rango release inh: inhibitors of RanGTP-induced Rango-importin beta complex dissociation. O95149+P62826. Biochemical FRET Rango-importin beta, RanGTP-induced dissociation. Potency, µM (doses to about 46.1 µM), for inactives: at the top dose activity change, negative = inhibition. 340,000 tested, 0.071% active. AID 540253; further: potency means the concentration at half of the fitted maximal effect; % of control where 0% means no effect; nearly all actives have a fitted effect of over 45% in size
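Rango/importin beta premix (0.1/0.25 uM final), PBS + 1 mM DTT + 0.02% Tween-20 + 0.1% BSA; cpd 5 min RT; FRET pre-read; + RanGTP-RCC1 (0.6 uM Ran, 2 mM GTP, 0.2 uM RCC1); 45 min RT; FRET post-read, ex 430, em 486/530 nm.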
TSG101-PTAP inh: blocks PTAP/TSG101 interaction to inhibit HIV-1 budding | Fluorescence polarization, FITC-PTAP peptide / Tsg101 binding | Potency, µM (titrated, usually from 115 µM), inactives show top-dose activity change, negative = inhibition, actives largely listed as inhibitors | 340,000 tested, under 10 active | AID 493005; active means well fitted inhibition curve with a large enough effect in the main read-out, with a control signal flat, not every such curve was filed as active; inconclusive means small, poorly fitted or top-dose-only effect, or effect the other way, or a change in a side signal; inactive means no such curve, though single readings can be large or run the other way; further: potency means the concentration at half of the fitted maximal effect; % of control where 0% means no effect
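FP read-out: FITC-PTAP peptide, 50 nM final, binding Tsg101 binding domain, 10 uM final; 20 min, r.t.; 10 mM HEPES pH 7.5, 0.15 M NaCl, 0.01% Tween 20, 3 mM EDTA, 0.1 mM TCEP.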
D3 antag: antagonists of human D3 dopamine receptor; max response, negative = inhibition, %; 360,000 tested, 2.5% active; D3R cells, DiscoveRx beta-arrestin luminescence, antagonist mode; hits give low values; P35462; in the data active means max response below about -50%; inconclusive means no clear call, values can overlap the other calls; further: on the % scale 0 is the no-effect control and ±100 the full control effect
Target sequence (P35462 whole entry, looked up): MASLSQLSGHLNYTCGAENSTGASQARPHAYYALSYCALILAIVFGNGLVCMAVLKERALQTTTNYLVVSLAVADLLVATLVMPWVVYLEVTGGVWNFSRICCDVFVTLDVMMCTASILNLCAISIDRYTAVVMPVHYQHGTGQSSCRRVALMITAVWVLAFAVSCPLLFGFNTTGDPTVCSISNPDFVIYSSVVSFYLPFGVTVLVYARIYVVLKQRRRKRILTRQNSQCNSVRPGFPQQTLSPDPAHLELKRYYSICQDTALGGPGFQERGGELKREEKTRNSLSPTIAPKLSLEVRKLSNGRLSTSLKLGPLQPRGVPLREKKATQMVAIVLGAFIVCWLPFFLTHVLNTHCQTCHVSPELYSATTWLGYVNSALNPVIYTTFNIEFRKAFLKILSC
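Cells expressing the human receptor were seeded at 1500 cells/well, incubated overnight at 37 degrees C in 5% CO2, then exposed to library compounds with dopamine controls for 90 minutes at 37 degrees C before luminescent detection.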
D3 ag: agonists of human D3 dopamine receptor; 410,000 tested, 0.58% active; max activation, %; D3R DiscoveRx beta-arrestin cells, luminescence, 90 min; AID 652048; in the data active means max activation above about 30%; further: 0% is about no effect
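Cells at 1500/well, incubated overnight, then treated with pinned compounds (dopamine as control) for 90 min at 37 degrees C. DiscoveRx reagent added for 30 - 60 minutes at room temperature; luminescence read.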
The depositor's hits bear a star; ? = inconclusive; . = not tested or not shown. Unless noted, the call rests on the fitted dose curve.

SMILES	Rango complex inh	MmCpn inh	Rango release inh	TSG101-PTAP inh	D3 antag	D3 ag
CN(C)CCCCCCN(C)C (tested in a mixture with another compound)	.	.	.	.	.	8.4
CCc1ccc2nc(N3CCC(C(=O)N4CCC5(CC4)OCCO5)CC3)sc2c1	1.2%	-1.1%	15.7%	4.6%	-18.1	4.1
COc1ccc(/C=C2/C(=O)N(Cc3ccco3)C(=O)N(C(C)C)C2=O)cc1	?	-1.9%	-25.7%	5.0%	16.5	0.3
CCC1(c2ccccc2)C(=O)NC(=O)N(C(=O)c2ccccc2)C1=O (stereo unspecified)	.	.	.	.	.	2.7
Cc1ccccc1CN1Cc2cnnn2-c2ccccc2C1C#N (stereo unspecified)	4.8%	.	1.6%	-2.1%	-115.4*	-66.0
COc1ccc(OC)c(C[C@H](C)N)c1	.	.	.	.	.	9.4
Nc1cc(Cl)c2nonc2c1[N+](=O)[O-]	?	0.5%	1.8%	-3.5%	-57.9*	-14.9
O=c1[nH]c2ccccc2n1C1CCN(Cc2ccc(-c3nc4ccc(F)cc4nc3-c3ccccc3)cc2)CC1	.	.	.	.	-95.9*	-18.7
COC(=O)C1=C(c2ccc(Cl)c(C(F)(F)F)c2)C[C@@H]2CC[C@H]1N2C(=O)N1CCC(C)CC1	-4.5%	-1.2%	0.9%	-4.1%	-50.5*	-45.6
CCCCc1ccc2[nH]cc(CCN)c2c1	3.1%	-3.5%	-0.2%	-3.5%	-0.7	65.1*
C=CC[C@]1(O)CC[C@H]2[C@@H]3CCC4=CC(=O)CCC4=C3C=C[C@@]21C	.	.	.	.	.	17.8
CN1CC=C(c2c[nH]c3ccccc23)CC1	3.2%	1.5%	-23.0%	-1.8%	-84.6*	-15.8
CCCN(CCC)C1CCc2ccc(O)cc2C1 (stereo unspecified)	-2.0%	1.3%	-11.5%	-2.8%	.	121.6*
COc1ccccc1CN1CCN(C(=O)COc2ccccc2)CC1	0.9%	-0.1%	?	0.7%	-81.5*	0.5
CC1CCC(C(C)C)C(OC(=O)c2ccccc2N)C1 (stereo unspecified)	.	.	.	.	.	10.3
N/C(=N\N=C\c1ccc(O)cc1O)N[N+](=O)[O-]	-2.8%	1.7%	-8.3%	-6.5%	-63.9*	-3.5
COC(=O)C1=C(c2ccc(S(C)(=O)=O)cc2)C[C@@H]2CC[C@H]1N2C(=O)N1CCC(O)CC1	-5.1%	.	-4.2%	-1.5%	17.3	33.3*
CC(C)=CCN1CC[C@]2(C)c3cc(O)ccc3C[C@H]1[C@H]2C	.	.	.	.	.	-23.8
CC1CCN(CC#CCOc2ccc(Cl)cc2)CC1	-2.0%	-1.8%	19.2%	-4.1%	-104.8*	-26.0
COc1ccc2nc(-c3ccc(CN4CCC(n5c(=O)[nH]c6ccccc65)CC4)cc3)c(-c3ccccc3)nc2c1	.	.	.	.	-52.8*	-14.2
COc1ccc(N2C(=O)CC(N3CCC(n4c(=O)[nH]c5ccccc54)CC3)C2=O)cc1 (stereo unspecified)	2.6%	0.3%	7.6%	-8.7%	19.4	1.7
C(=NN1CCCCCC1)c1c[nH]c2ccccc12	-1.8%	.	-2.4%	-4.2%	-1.1	-0.4
Cc1[nH]c2ccc(OC(F)(F)F)cc2c1CCNCc1cccc([N+](=O)[O-])c1	1.7%	4.5%	-1.6%	0.0%	-63.7*	-18.6
ClCCN(CCCl)c1ccc(C=Cc2ccncn2)cc1	?	.	?	1.7%	-14.0	71.7*
O=c1[nH]c2ccccc2n1CCCN1CCC(n2c(=O)[nH]c3cc(Cl)ccc32)CC1	-0.5%	2.4%	-3.7%	0.7%	-102.7*	-89.8
COC(COC(N)=O)C1=C(N2CC2)C(=O)C(C)=C(N2CC2)C1=O (stereo unspecified)	?	.	9.5%	-4.6%	-0.7	-10.1
O=C(CCN1CCN(CCO)CC1)N1c2ccccc2Sc2ccc(C(F)(F)F)cc21	0.7%	-0.4%	0.2%	1.4%	-74.4*	-34.3
CC1=C(N2CC2)C(=O)C(CO)=C(N2CC2)C1=O	-1.9%	.	10.1%	-1.2%	-95.6*	-35.6
CCOP(=O)(OCC)Oc1cc(C)c(N(C)C)c(C)c1	1.0%	-0.9%	-8.4%	0.9%	12.3	5.6

High-throughput results as filed in PubChem.
